# Measurements taken from PubChem BioAssay (Tox21).
# Records with an inconclusive call do not appear. Values without a mark were called inactive. Calls of active or inactive are those of the source. The call rests on the fitted dose curve; in most records, active means well fitted inhibition curve with a large enough effect in the repeat runs; inconclusive means weak or mixed curves; inactive means no such curve, though single readings can be large or run the other way. Positions of bridges follow the written chain, without caps; N, C: chain ends. Non-standard residues stand in square brackets, D forms with d. Residues, ends and D or L forms follow the SMILES beside them. *: point of attachment. X2 = CC[C@H](C)CCCCC(=O)*; Orn = NCCC[C@H](N)C(=O)O; Dab = NCC[C@H](N)C(=O)O; Mpa = O=C(O)CCS
# Molecular target: Aromatase (Homo sapiens) (UniProt P11511)
# Assay: qHTS assay to identify aromatase inhibitors (AID 743083); further: nearly all actives have a fitted effect of over 55% in size
# Settings: MCF-7 aro ERE, testosterone-driven ERE luciferase, 24 h; series mostly up to 70.3 µM; activity, negative = inhibition: at the top concentration
# On the % scale 0 is the no-effect control and ±100 the full control effect; potency means the concentration at half of the fitted maximal effect.
# Chain of Aromatase (Homo sapiens) (P11511 whole entry, looked up): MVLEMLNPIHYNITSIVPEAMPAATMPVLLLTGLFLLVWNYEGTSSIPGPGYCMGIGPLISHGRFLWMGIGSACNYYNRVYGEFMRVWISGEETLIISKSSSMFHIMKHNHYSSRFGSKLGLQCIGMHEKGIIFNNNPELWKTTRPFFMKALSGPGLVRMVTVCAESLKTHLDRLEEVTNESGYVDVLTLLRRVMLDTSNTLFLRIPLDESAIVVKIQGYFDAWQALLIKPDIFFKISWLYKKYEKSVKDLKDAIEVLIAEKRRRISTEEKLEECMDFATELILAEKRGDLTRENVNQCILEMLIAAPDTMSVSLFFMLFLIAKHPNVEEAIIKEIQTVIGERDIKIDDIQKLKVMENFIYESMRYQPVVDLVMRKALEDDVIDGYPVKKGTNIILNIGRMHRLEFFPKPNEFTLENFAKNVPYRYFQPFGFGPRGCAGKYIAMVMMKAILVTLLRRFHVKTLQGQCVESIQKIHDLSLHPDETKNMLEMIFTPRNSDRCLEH
Structure (SMILES),"activity, negative = inhibition",Potency
NCCC(=O)[N-][C@@H](Cc1cnc[nH]1)C(=O)O.[Zn],3.31%,–
CNc1cc(OC)c(C(=O)N[C@H]2CCN(Cc3ccccc3)[C@H]2C)cc1Cl,-0.373%,–
C#CCOc1ccc2c(C)cc(=O)oc2c1,42.5%,–
OC[C@H]1O[C@@H](n2cnc3c2NC=NC[C@H]3O)C[C@@H]1O,-5.75%,–
CCCC(=O)Nc1c(I)cc(I)c(CC(CC)C(=O)O)c1I (centres undefined),5.73%,–
O=P(O)(O)OC(CO)CO,0.0532%,–
CCCCCCCCCCCCCCCC(=O)O[C@@H]1[C@@H](O)[C@@H](O)[C@@H]([C@H](NC(=O)[C@@H]2C[C@@H](CCC)CN2C)[C@H](C)Cl)O[C@@H]1SC,5.37%,–
CC(=O)O[C@H]1C[C@@]2(C)[C@@H](C[C@@H](O)[C@H]3[C@@]4(C)CC[C@@H](O)[C@@H](C)[C@@H]4CC[C@@]32C)/C1=C(\CCC=C(C)C)C(=O)O,2.04%,–
CC1=C[C@H](O)CC(C)(C)[C@H]1/C=C/C(C)=C/C=C/C(C)=C/C=C/C=C(C)/C=C/C=C(C)/C=C/C1=C(C)C[C@@H](O)CC1(C)C,22.2%,–
C[C@H](CSC(=O)c1ccccc1)C(=O)N1C[C@@H](Sc2ccccc2)C[C@H]1C(=O)O,4.78%,–
O=S(O)CNc1ccc(S(=O)(=O)c2ccc(NCS(=O)O)cc2)cc1,-2.62%,–
CC(=O)O[C@H]1C[C@@H]2CC[C@@H]3[C@H](CC[C@@]4(C)[C@H]3C[C@H](N3CC[N+](C)(C)CC3)[C@@H]4OC(C)=O)[C@@]2(C)C[C@@H]1N1CC[N+](C)(C)CC1,5.2%,–
O=C1O[C@H]2[C@H](O)[C@@H]1OC(O)[C@H]2O (some centres undefined),3.36%,–
CC(=O)Nc1ccc(NC(=S)NC(=O)c2ccc(C(C)(C)C)cc2)cc1,23.6%,–
CCSc1ccc2c(c1)N(CCCN1CCN(C)CC1)c1ccccc1S2,-12.8% [at 32.5 µM],–
CC[C@H]1OC(=O)[C@H](C)[C@@H](O[C@H]2C[C@@](C)(OC)[C@@H](O)[C@H](C)O2)[C@H](C)[C@@H](O[C@@H]2O[C@H](C)C[C@H](N(C)C)[C@H]2O)[C@](C)(O)C[C@@H](C)[C@@H]2N[C@@H](COCCOC)O[C@@H]([C@H]2C)[C@]1(C)O,-1.23%,–
Cn1c(=O)c2c(ncn2CCOC(=O)C(C)(C)Oc2ccc(Cl)cc2)n(C)c1=O,-9.26%,–

Structure (SMILES),"activity, negative = inhibition",Potency
O=C(O)c1ccc(OCCn2ccnc2)cc1,-4.25%,–
CO[C@@H]1[C@@H](O[C@@H]2O[C@H](C)[C@@H](O[C@H]3C[C@@](C)(O)[C@@H](OC(=O)CC(C)C)[C@H](C)O3)[C@H](N(C)C)[C@H]2O)[C@@H](CC=O)C[C@@H](C)[C@@H](O)/C=C/C=C/C[C@@H](C)OC(=O)C[C@H]1O,74.1%,–
CCN(CC)CCOc1ccc2nc(N(C)C)sc2c1,42.9%,–
COCC1=C(C(=O)OC(C)OC(=O)OC(C)C)N2C(=O)[C@@H](NC(=O)/C(=N\OC)c3csc(N)n3)[C@H]2SC1 (some centres undefined),–,inactive
Cc1cccc(C)c1Nc1ncccc1C(=O)O,80.6%,–
CC1=C(/C=C/C(C)=C/C=C/C(C)=C/C=C/C=C(C)/C=C/C=C(C)/C=C/C2=C(C)C(=O)CCC2(C)C)C(C)(C)CCC1=O,-17.6%,–
CCC(=O)O[C@]1(C(=O)CCl)[C@@H](C)C[C@H]2[C@@H]3C[C@H](F)C4=CC(=O)C=C[C@]4(C)[C@@]3(F)[C@@H](O)C[C@@]21C,5.23%,–
O=C1C(=O)c2ncccc2-c2cccnc21,–,23.7 µM (active)
CC[C@H](C)CCCCC(=O)N[C@@H](CCN)C(=O)N[C@H](C(=O)N[C@@H](CCN)C(=O)N[C@H]1CCNC(=O)[C@H]([C@@H](C)O)NC(=O)[C@H](CCN)NC(=O)[C@H](CCN)NC(=O)[C@H](CC(C)C)NC(=O)[C@@H](CC(C)C)NC(=O)[C@H](CCN)NC1=O)[C@@H](C)O (X2-[Dab]T[Dab][Dab][Dab][dL]L[Dab][Dab]T; lactam 4-C),1.9%,–
O=C(NCCNCC(O)COc1ccc(O)cc1)N1CCOCC1 (centres undefined),-2.26%,–
CCOc1ccc(C[C@H]2NC(=O)CCSSC[C@@H](C(=O)N3CCC[C@H]3C(=O)N[C@@H](CCCN)C(=O)NCC(N)=O)NC(=O)[C@H](CC(N)=O)NC(=O)[C@H]([C@@H](C)O)NC(=O)[C@H]([C@@H](C)CC)NC2=O)cc1 ([Mpa][dY](Et)ITNCP[Orn]G-NH2; disulfide 1-6),2.27%,–
CC(C)CN(C[C@@H](O)[C@H](Cc1ccccc1)NC(=O)O[C@H]1CO[C@H]2OCC[C@H]21)S(=O)(=O)c1ccc(N)cc1,0.479%,–
CCCCCCCCCCCCCCCCCC(=O)OCC(C)O (centres undefined),-0.325%,–
CC(NNC(=O)c1ccccc1)c1ccccc1 (centres undefined),53%,–
CC(=O)O[C@H]1C(=O)[C@@]2(C)[C@H]([C@H](OC(=O)c3ccccc3)[C@]3(O)C[C@H](OC(=O)[C@H](O)[C@@H](NC(=O)c4ccccc4)c4ccccc4)C(C)=C1C3(C)C)[C@]1(OC(C)=O)CO[C@@H]1C[C@@H]2O,-16.2%,–
CCC(=O)NS(=O)(=O)c1ccc(-c2c(-c3ccccc3)noc2C)cc1,41.1%,–
CN(C(=O)CO)c1c(I)c(C(=O)NCC(O)CO)c(I)c(C(=O)NCC(O)CO)c1I (centres undefined),0.388%,–
